# Data as given in PubChem BioAssay AID1159580 (chemical genetic matrix, 2015).
# The whole screen tested about 5,500 compounds, of which about 2,000 (36%) were called active. Roughly 18% stayed inconclusive and do not appear here. Some of the results follow. Unmarked numbers belong to inactive results. Cut-off read from the data, not from the text of the source: active = normalized growth mostly below about 0.91 (no sharp cut-off); inconclusive = no clear call, values can overlap the other calls; inactive = mostly above about 0.92.
# Assay: chemical genetic growth profiling, strain panel (AID 1159580);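 note: tested at 20 µM; growth read once vehicle control cultures reached saturation at 30 °C; 1 = growth at the plate median or of vehicle wells; lower values mean less growth of the strain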
# Settings: S. cerevisiae deletion strains, growth OD
compound,measurement,setting,value
C=C1CCC(=O)C(C)CCC2C1CC2(C)C (stereo unspecified),normalized growth,"locus YAL013W, strain DEP1, active compounds read low",1.01
same,normalized growth,"locus YBR021W, strain FUR4, active compounds read low",1
same,normalized growth,"locus YBR229C, strain ROT2, active compounds read low",1.02
same,normalized growth,"locus YCL029C, strain bik1, active compounds read low",0.993
same,normalized growth,"locus YDL035C, strain GPR1, active compounds read low",1
same,normalized growth,"locus YDL074C, strain BRE1, active compounds read low",1
same,normalized growth,"locus YDL101C, strain DUN1, active compounds read low",1.03
same,normalized growth,"locus YDL134C, strain PPH21, active compounds read low",1.03
same,normalized growth,"locus YDL185W, strain tfp1, active compounds read low",1
same,normalized growth,"locus YDL192W, strain arf1, active compounds read low",0.972
same,normalized growth,"locus YDR101C, strain arx1, active compounds read low",0.987
same,normalized growth,"locus YDR150W, strain NUM1, active compounds read low",1.02
same,normalized growth,"locus YDR162C, strain NBP2, active compounds read low",1.06
same,normalized growth,"locus YDR318W, strain mcm21, active compounds read low",0.998
same,normalized growth,"locus YDR388W, active compounds read low",0.997
same,normalized growth,"locus YDR502C, strain sam2, active compounds read low",1
same,normalized growth,"locus YEL061C, strain CIN8, active compounds read low",1.01
same,normalized growth,"locus YER110C, active compounds read low",0.99
same,normalized growth,"locus YER155C, strain BEM2, active compounds read low",1.02
same,normalized growth,"locus YER167W, strain BCK2, active compounds read low",1.01
same,normalized growth,"locus YGL078C, strain dbp3, active compounds read low",0.995
same,normalized growth,"locus YGL086W, strain mad1, active compounds read low",0.986
same,normalized growth,"locus YGL248W, strain PDE1, active compounds read low",1.03
same,normalized growth,"locus YGR135W, strain pre9, active compounds read low",1.01
same,normalized growth,"locus YGR252W, strain gcn5, active compounds read low",1
same,normalized growth,"locus YHR030C, strain SLT2, active compounds read low",1.02
same,normalized growth,"locus YHR079C, strain IRE1 (second series), active compounds read low",0.984
same,normalized growth,"locus YHR094C, strain hxt1, active compounds read low",0.996
same,normalized growth,"locus YHR129C, strain ARP1, active compounds read low",1.02
same,normalized growth,"locus YHR200W, strain rpn10, active compounds read low",0.995
same,normalized growth,"locus YIL066C, strain RNR3, active compounds read low",1.02
same,normalized growth,"locus YIL073C, strain SPO22, active compounds read low",0.971
same,normalized growth,"locus YIL125W, strain kgd1, active compounds read low",0.987
same,normalized growth,"locus YIR030C, strain dcg1, active compounds read low",0.998
same,normalized growth,"locus YJL095W, strain BCK1, active compounds read low",1.02
same,normalized growth,"locus YJL134W, strain LCB3, active compounds read low",1.02
same,normalized growth,"locus YJL168C, strain set2, active compounds read low",1.01
same,normalized growth,"locus YJL187C, strain SWE1 (second series), active compounds read low",1.03
same,normalized growth,"locus YJR043C, strain POL32, active compounds read low",1.03
same,normalized growth,"locus YKL009W, strain mrt4, active compounds read low",0.976
same,normalized growth,"locus YKL068W, active compounds read low",1.01
same,normalized growth,"locus YKL085W, strain MDH1 (second series), active compounds read low",0.99
same,normalized growth,"locus YKL085W, strain MDH1, active compounds read low",0.99
same,normalized growth,"locus YKR001C, strain vps1, active compounds read low",0.864 (active)
same,normalized growth,"locus YLR039C, strain RIC1, active compounds read low",1.01
same,normalized growth,"locus YLR058C, strain SHM2, active compounds read low",1.02
same,normalized growth,"locus YLR102C, strain apc9, active compounds read low",0.994
same,normalized growth,"locus YLR262C, strain YPT6, active compounds read low",1.03
same,normalized growth,"locus YLR268W, strain sec22, active compounds read low",0.985
same,normalized growth,"locus YLR330W, strain CHS5, active compounds read low",1.02
same,normalized growth,"locus YLR342W, strain FKS1 (second series), active compounds read low",1.01
same,normalized growth,"locus YLR371W, strain rom2, active compounds read low",0.994
same,normalized growth,"locus YLR418C, strain cdc73, active compounds read low",1.01
same,normalized growth,"locus YML016C, strain PPZ1, active compounds read low",1.02
same,normalized growth,"locus YML032C, strain rad52, active compounds read low",0.997
same,normalized growth,"locus YML124C, strain tub3, active compounds read low",0.995
same,normalized growth,"locus YMR078C, strain ctf18, active compounds read low",1
same,normalized growth,"locus YMR223W, strain ubp8, active compounds read low",1.01
same,normalized growth,"locus YMR263W, strain SAP30, active compounds read low",1.03
same,normalized growth,"locus YMR307W, strain GAS1, active compounds read low",1.08
same,normalized growth,"locus YNL067W, strain RPL9B, active compounds read low",1.02
same,normalized growth,"locus YNL233W, strain BNI4, active compounds read low",1.03
same,normalized growth,"locus YNL250W, strain rad50, active compounds read low",1.01
same,normalized growth,"locus YNL271C, strain bni1, active compounds read low",0.999
same,normalized growth,"locus YNL298W, strain CLA4, active compounds read low",1.03
same,normalized growth,"locus YNL307C, strain MCK1, active compounds read low",0.995
same,normalized growth,"locus YNR052C, strain pop2, active compounds read low",0.989
same,normalized growth,"locus YOL006C, strain TOP1, active compounds read low",1.03
same,normalized growth,"locus YOL012C, strain htz1",0.879
same,normalized growth,"locus YOL147C, strain pex11, active compounds read low",0.987
same,normalized growth,"locus YOR061W, strain CKA2, active compounds read low",1.02
same,normalized growth,"locus YOR069W, strain VPS5, active compounds read low",1.02
same,normalized growth,"locus YOR136W, strain idh2, active compounds read low",0.991
same,normalized growth,"locus YOR144C, strain elg1, active compounds read low",0.987
same,normalized growth,"locus YOR184W, strain ser1, active compounds read low",0.977
same,normalized growth,"locus YOR316C, strain cot1, active compounds read low",0.998
same,normalized growth,"locus YPR119W, strain clb2, active compounds read low",0.983
same,normalized growth,"locus YPR141C, strain kar3, active compounds read low",0.994
same,normalized growth,"locus YPR163C, strain tif3, active compounds read low",0.997
same,normalized growth,"locus YPR167C, strain met16, active compounds read low",0.99
same,normalized growth,"strain wtn01, active compounds read low",0.966
